The text below walks through data of PubChem BioAssay (NCI).

Compounds without any hit were thinned out: in the full panel of roughly 79,000, 15% have a hit. Unmarked numbers belong to inactive results. Calls of active or inactive are those of the source. Cut-off read from the data, not from the text of the source: active = growth inhibition above about 70%; inactive = the rest.

Experiment [1] can be described thus: NCI Yeast Anticancer Drug Screen. Data for the rad50 strain (AID 155).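 Note: 0% = growth of vehicle-only cultures of the same strain.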 To be noted: S. cerevisiae rad50 strain growth inhibition, active compounds read high. An outline of the steps: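 Genetically altered yeast (DNA repair pathway); compound treatment; growth inhibition vs vehicle ctrl.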
A short description of experiment [2]: NCI Yeast Anticancer Drug Screen. Data for the mec2-1 strain (AID 157). To be noted: S. cerevisiae mec2-1 strain, active compounds read high. An outline of the steps:
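Cells of the genetically defined mec2-1 yeast strain are incubated with test compound. Inhibition of growth is calculated against vehicle-treated controls.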

The nature of experiment [3]: NCI Yeast Anticancer Drug Screen. Data for the sgs1 mgt1 strain (AID 161).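 Note: 0% = growth of cultures given vehicle only.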 To be noted: S. cerevisiae sgs1 mgt1 strain, active compounds read high. An outline of the steps:
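Inhibition of yeast growth, normalised to vehicle-treated controls, is reported for a strain bearing genetic alterations in DNA damage repair.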

Experiment [4] can be described thus: NCI Yeast Anticancer Drug Screen. Data for the cln2 rad14 strain (AID 165).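 Note: 0% = growth equal to vehicle treated cultures.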 To be noted: S. cerevisiae cln2 rad14 strain, active compounds read high. In a few lines:
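The screen exposed genetically defined yeast (cln2 rad14) to test compounds and scored growth inhibition relative to vehicle-treated controls.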

Experiment [5] in a line: NCI Yeast Anticancer Drug Screen. Data for the bub3 strain (AID 167). To be noted: S. cerevisiae bub3 mutant strain, active compounds read high. In a few lines: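 Yeast carrying a defined mutation is treated with each compound, and growth is compared with that of vehicle-exposed cells to give inhibition.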
The nature of experiment [6]: NCI Yeast Anticancer Drug Screen. Data for the mlh1 rad18 strain (AID 175). To be noted: S. cerevisiae mlh1 rad18 strain growth inhibition, active compounds read high. In a few lines:
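Compound-treated yeast growth, normalised to vehicle controls. Strain bears defined DNA repair mutations.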

The mark [7] stands for this setting: at 5.0 µM (retest, dose inferred, filed as 0.5).
The mark [8] stands for this setting: at 50.0 µM (retest, dose inferred, filed as 5.0).

For the compound `CCC1(C)OC(=O)C(c2ccccc2)O1` (stereo not given), the growth inhibition is 1% in experiment [1] (setting [7]); -6% in experiment [1] (setting [8]); 9.2% in experiment [1] (at 50.0 µM); -2% in experiment [2] (setting [7]); 7% in experiment [2] (setting [8]); -1.85% in experiment [2] (at 50.0 µM). In addition, the growth inhibition in experiment [3] (setting [7]) is 5%; in experiment [3] (setting [8]), -5%; in experiment [3] (at 50.0 µM), -19.5%; in experiment [4] (setting [7]), 2%; in experiment [4] (setting [8]), 1%; in experiment [4] (at 50.0 µM) it was 9.7%. For the same compound, the growth inhibition is 2% in experiment [5] (setting [7]); 3% in experiment [5] (setting [8]); -6.45% in experiment [5] (at 50.0 µM); -2% in experiment [6] (setting [7]); -5% in experiment [6] (setting [8]); 17.1% in experiment [6] (at 50.0 µM).
For the compound `O=[N+]([O-])c1ccc(CO)o1`, the growth inhibition in experiment [1] (setting [7]) was 10%; in experiment [1] (setting [8]), 68%; in experiment [1] (at 50.0 µM) it was 93.1% (active); in experiment [2] (setting [7]), 0%; in experiment [2] (setting [8]) it was 10%; in experiment [2] (at 50.0 µM), 38.8%. Moreover, the growth inhibition was 2% in experiment [3] (setting [7]); 14% in experiment [3] (setting [8]); 76.4% (active) in experiment [3] (at 50.0 µM); 3% in experiment [4] (setting [7]); -2% in experiment [4] (setting [8]); 29.1% in experiment [4] (at 50.0 µM). In addition, the growth inhibition in experiment [5] (setting [7]) is 0%; in experiment [5] (setting [8]), 1%; in experiment [5] (at 50.0 µM) it was 26.7%; in experiment [6] (setting [7]) it was 6%; in experiment [6] (setting [8]), 33%; in experiment [6] (at 50.0 µM), 84.5% (active).
Take `c1ccc(C(c2ccccc2)c2ccc3ccccc3n2)cc1`: the growth inhibition in experiment [1] (setting [7]) is -3%; in experiment [1] (setting [8]) it was 91% (active); in experiment [1] (at 50.0 µM) it was 18.1%; in experiment [2] (setting [7]), -2%; in experiment [2] (setting [8]), 71% (active); in experiment [2] (at 50.0 µM), 40.8%. In addition, the growth inhibition in experiment [3] (setting [7]) is -4%; in experiment [3] (setting [8]) it was 92% (active); in experiment [3] (at 50.0 µM), 67.8%; in experiment [4] (setting [7]), 2%; in experiment [4] (setting [8]), 45%; in experiment [4] (at 50.0 µM) it was -15.3%. For the same compound, the growth inhibition in experiment [5] (setting [7]) is 23%; in experiment [5] (setting [8]), 58%; in experiment [5] (at 50.0 µM), 61.4%; in experiment [6] (setting [7]), -3%; in experiment [6] (setting [8]) it was 80% (active); in experiment [6] (at 50.0 µM), 37.5%.
`S=C(NCCc1ccccn1)N/N=C/c1ccccn1`: the growth inhibition was 10% in experiment [1] (setting [7]); 99% (active) in experiment [1] (setting [8]); 76.5% (active) in experiment [1] (at 50.0 µM); -1% in experiment [2] (setting [7]); 99% (active) in experiment [2] (setting [8]); 84.9% (active) in experiment [2] (at 50.0 µM). Further, the growth inhibition was 7% in experiment [3] (setting [7]); 98% (active) in experiment [3] (setting [8]); 88.3% (active) in experiment [3] (at 50.0 µM); -3% in experiment [4] (setting [7]); 97% (active) in experiment [4] (setting [8]); 89.8% (active) in experiment [4] (at 50.0 µM). In addition, the growth inhibition was -17% in experiment [5] (setting [7]); 99% (active) in experiment [5] (setting [8]); 90.4% (active) in experiment [5] (at 50.0 µM); 28% in experiment [6] (setting [7]); 99% (active) in experiment [6] (setting [8]); 91.5% (active) in experiment [6] (at 50.0 µM).
Consider `[O-]c1c2cc(-[n+]3c(-c4ccccc4)cc(-c4ccccc4)cc3-c3ccccc3)cc1CO[C@@H](c1ccccc1)[C@H](c1ccccc1)OCCOCCO[C@@H](c1ccccc1)[C@H](c1ccccc1)OC2`, for which the growth inhibition in experiment [1] (setting [7]) is 97% (active); in experiment [1] (setting [8]), 95% (active); in experiment [1] (at 50.0 µM) it was 87.5% (active); in experiment [2] (setting [7]), 98% (active); in experiment [2] (setting [8]), 95% (active); in experiment [2] (at 50.0 µM), 91.4% (active). Further, the growth inhibition was 98% (active) in experiment [3] (setting [7]); 97% (active) in experiment [3] (setting [8]); 88.4% (active) in experiment [3] (at 50.0 µM); 95% (active) in experiment [4] (setting [7]); 97% (active) in experiment [4] (setting [8]); 88.6% (active) in experiment [4] (at 50.0 µM). Also, the growth inhibition in experiment [5] (setting [7]) was 97% (active); in experiment [5] (setting [8]), 72% (active); in experiment [5] (at 50.0 µM), 89% (active); in experiment [6] (setting [7]), 98% (active); in experiment [6] (setting [8]) it was 94% (active); in experiment [6] (at 50.0 µM), 29.6%.
Regarding `Cc1cccc(NC(=S)N/N=C(/c2ccccc2)c2ccccn2)c1`, the growth inhibition in experiment [1] (setting [7]) was -3%; in experiment [1] (setting [8]) it was 94% (active); in experiment [1] (at 50.0 µM) it was 56%; in experiment [2] (setting [7]), -1%; in experiment [2] (setting [8]), 94% (active); in experiment [2] (at 50.0 µM), 66.5%. In addition, the growth inhibition was -35% in experiment [3] (setting [7]); 93% (active) in experiment [3] (setting [8]); 73.2% (active) in experiment [3] (at 50.0 µM); -15% in experiment [4] (setting [7]); 92% (active) in experiment [4] (setting [8]); 74.7% (active) in experiment [4] (at 50.0 µM). The growth inhibition is -38% in experiment [5] (setting [7]); 93% (active) in experiment [5] (setting [8]); 77.4% (active) in experiment [5] (at 50.0 µM); -8% in experiment [6] (setting [7]); 93% (active) in experiment [6] (setting [8]); 76.8% (active) in experiment [6] (at 50.0 µM).
With `O=C1C(Cl)=C(Cl)C(=C2C(Cl)=C(Cl)C(=O)C(Cl)=C2Cl)C(Cl)=C1Cl`, the growth inhibition was 98% (active) in experiment [1] (setting [7]); 99% (active) in experiment [1] (setting [8]); 99.5% (active) in experiment [1] (at 50.0 µM); 97% (active) in experiment [2] (setting [7]); 100% (active) in experiment [2] (setting [8]); 99.6% (active) in experiment [2] (at 50.0 µM). Moreover, the growth inhibition in experiment [3] (setting [7]) is 91% (active); in experiment [3] (setting [8]), 99% (active); in experiment [3] (at 50.0 µM), 99.5% (active); in experiment [4] (setting [7]), 99% (active); in experiment [4] (setting [8]) it was 99% (active); in experiment [4] (at 50.0 µM), 99% (active). Further, the growth inhibition in experiment [5] (setting [7]) was 79% (active); in experiment [5] (setting [8]) it was 98% (active); in experiment [5] (at 50.0 µM), 99.5% (active); in experiment [6] (setting [7]) it was 97% (active); in experiment [6] (setting [8]), 99% (active); in experiment [6] (at 50.0 µM), 99.4% (active).
For `Clc1ccc(CNc2ccc(Br)cc2)cc1`, the growth inhibition in experiment [1] (setting [7]) is 0%; in experiment [1] (setting [8]), 82% (active); in experiment [1] (at 50.0 µM), 94.5% (active); in experiment [2] (setting [7]), 3%; in experiment [2] (setting [8]), 93% (active); in experiment [2] (at 50.0 µM) it was 85.5% (active). Further, the growth inhibition was 4% in experiment [3] (setting [7]); 94% (active) in experiment [3] (setting [8]); 95.8% (active) in experiment [3] (at 50.0 µM); -9% in experiment [4] (setting [7]); 80% (active) in experiment [4] (setting [8]); 82.2% (active) in experiment [4] (at 50.0 µM). The growth inhibition in experiment [5] (setting [7]) was 3%; in experiment [5] (setting [8]), 86% (active); in experiment [5] (at 50.0 µM) it was 85.2% (active); in experiment [6] (setting [7]), -1%; in experiment [6] (setting [8]) it was 91% (active); in experiment [6] (at 50.0 µM) it was 87.7% (active).
For the compound `O=C(C[P+](c1ccccc1)(c1ccccc1)c1ccccc1)c1ccc(Br)cc1`, the growth inhibition in experiment [1] (setting [7]) was 67%; in experiment [1] (setting [8]) it was 96% (active); in experiment [1] (at 50.0 µM), 98.8% (active); in experiment [2] (setting [7]), 53%; in experiment [2] (setting [8]), 98% (active); in experiment [2] (at 50.0 µM), 97.4% (active). Further, the growth inhibition in experiment [3] (setting [7]) was 82% (active); in experiment [3] (setting [8]) it was 99% (active); in experiment [3] (at 50.0 µM) it was 96.8% (active); in experiment [4] (setting [7]), 22%; in experiment [4] (setting [8]), 96% (active); in experiment [4] (at 50.0 µM) it was 95.9% (active). For the same compound, the growth inhibition in experiment [5] (setting [7]) is 62%; in experiment [5] (setting [8]), 97% (active); in experiment [5] (at 50.0 µM), 97.7% (active); in experiment [6] (setting [7]), 69%; in experiment [6] (setting [8]), 97% (active); in experiment [6] (at 50.0 µM), 96% (active).
Regarding `CC(C)C(Br)CC/C(CBr)=C(\Cl)CCl` (stereo not given), the growth inhibition was 24% in experiment [1] (setting [7]); 99% (active) in experiment [1] (setting [8]); 87% (active) in experiment [1] (at 50.0 µM); 21% in experiment [2] (setting [7]); 99% (active) in experiment [2] (setting [8]); 85.1% (active) in experiment [2] (at 50.0 µM). Also, the growth inhibition in experiment [3] (setting [7]) is 13%; in experiment [3] (setting [8]), 99% (active); in experiment [3] (at 50.0 µM), 92.5% (active); in experiment [4] (setting [7]) it was 17%; in experiment [4] (setting [8]) it was 98% (active); in experiment [4] (at 50.0 µM), 90.2% (active). Moreover, the growth inhibition was 30% in experiment [5] (setting [7]); 99% (active) in experiment [5] (setting [8]); 92.2% (active) in experiment [5] (at 50.0 µM); 17% in experiment [6] (setting [7]); 99% (active) in experiment [6] (setting [8]); 56.4% in experiment [6] (at 50.0 µM).
